Test results: PubChem BioAssay (NCI)
About 83,000 compounds went through this panel and 20% of them were active in at least one assay; those are over-represented in the sample as a whole.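 Compound tested at a single concentration for 48 hours in 96-well plates; a percent growth value below 10 was scored as active.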 A number with no mark means an inactive call. Calls of active or inactive are those of the source.

System: SW-620 colon
Experiment: NCI-60 one-dose screen, 48 h (100 = growth as untreated, 0 = no growth, -100 = all killed)
Details: 10 µM unless noted

Structure (SMILES)	growth
Brc1ccc2[nH]cc(-c3cncn3CCc3ccccc3)c2c1	72.2%
CN(CCN(C)c1ccc(C(=N)N)cc1)c1ccc(C(=N)N)cc1	104%
Nc1ccccc1NC(=O)c1ccc(-n2nc(-c3ccccc3)c3ccccc32)cc1	84.8%
CC(C)(C)c1cc(/C=N/NC(=O)c2ccccc2NC(=O)c2cccs2)c(O)c(C(C)(C)C)c1	17.1%
CCCCCCCCO/N=C\c1c2c(O)c3c(O)c(C)c4c(c3c1O)C(=O)C(C)(O/C=C\C(OC)C(C)C(OC(C)=O)C(C)C(O)C(C)C(O)C(C)/C=C\C=C(\C)C(=O)N2)O4 (stereo unspecified)	15.1%
O=C1CC(=O)OC(c2ccc([N+](=O)[O-])cc2)O1	-42.8% (active)
CN1CCN(c2ccc(NC3=C(Cl)C(=O)c4ncccc4C3=O)cc2C(F)(F)F)CC1	-53% (active)
O=C(c1nc2ccccc2[nH]1)C1C(c2ccc(Br)cc2)C2CC3CCCC[C@H]3N2[C@@]12C(=O)Nc1cc(Cl)ccc12 (stereo partly specified)	31.2%
N=C(N)c1ccc(OCCCCCCCCCCOc2ccc(C(=N)N)cc2)cc1	-91.3% (active)
CNC(=O)c1cc(Cn2nc(C)c(NC(=O)Nc3ccc(Cl)c(C(F)(F)F)c3)c2C)ccn1	111%
O=S(=O)(Nc1ccc(-n2cnc3cc(-c4ccc(O)cc4)ccc32)cc1)c1ccccc1	109%
O=C(N/N=C/c1ccc(Oc2ccccc2)cc1)c1cnn2c1NC(c1ccccc1)C2 (stereo unspecified)	42.1%
COc1cc(/C(C)=C(\c2ccc(Cl)cc2)c2ccc(OCCN3CCCC3)cc2)ccc1F	43.2%
N#CC1C(C#N)C(C(=O)c2ccc(Br)cc2)N2c3ccccc3C=CC12 (stereo unspecified)	66.4%
CC(Sc1nc2sc3c(c2c(=O)n1-c1ccc(Cl)cc1)CCCC3)C(=O)Nc1nc(-c2ccc(Br)cc2)cs1 (stereo unspecified)	104%
COc1cc2c(cc1OC)C(=O)/C(=C/c1cc(C)c(O)c(C)c1)S2	33.4%
O=C1/C=C/[C@@H](O)[C@@H]2C[C@@H](O)C[C@H]2/C=C/CCC[C@H](CCc2cccc3ccccc23)O1	-28% (active)
COc1ccc(C/C(=C(\C)c2ccc(OCCN3CCCC3)cc2)c2ccc(OCCN3CCCC3)cc2)cc1	-35.4% (active)
CC1=CCC(OC(=O)C(C)(O)CCC(O)(C(=O)OC2(C)C=CC(O)(C(C)C)CC2)C(C)C)(C(C)C)CC1 (stereo unspecified)	103%

Structure (SMILES)	growth
CC(C)c1ccc(Nc2ccc3c(OCCCN4CCN(C)CC4)cccc3n2)cc1	4.69% (active)
CCCOc1ccc(/C=N/Nc2cc(C)nc3ccc(Cl)cc23)cc1	-75.5% (active)
CC(Oc1ccc(C(=O)O)cc1C(F)(F)F)c1ccc(Oc2ccccc2)cn1 (stereo unspecified)	103%
COc1ccc(NC(=O)c2cc(NCc3cc(O)ccc3O)ccc2O)cc1	100%
ClC1=C(Br)C(Br)(Br)C(=C(Br)Br)C1(Br)Br	54%
COc1cccc(-c2nc3occn3c2-c2ccnc(NCCCNS(=O)(=O)c3ccc(C(F)(F)F)cc3)n2)c1	124%
Cn1nc(CC#N)c2c(=N)n(N)cnc21	104%
N#C/C(=C\c1ccc(C(F)(F)F)cc1)c1cc2ccccc2[nH]1	100%
CCCCCCCCOc1ccc(/C=N/Nc2cc(C)nc3ccc(Br)cc23)cc1	8.02% (active)
CC(=O)N1N=C(c2ccc(-n3ccc(C(F)(F)F)n3)c(F)c2)CC1c1ccc[nH]1 (stereo unspecified)	107%
COc1cc(-c2csc(NC(=O)c3cc(F)cc(C(F)(F)F)c3)n2)cc(OC)c1OC	32.4%
COc1cc(/C=C/C(=O)c2nc3cc(F)ccc3nc2C)cc(OC)c1OC	29.9%
N#Cc1cc(-c2nc3ccccc3s2)c(=O)n(NS(=O)(=O)c2ccccc2)c1N	100%
CC(C)N1C(=O)S/C(=C2/SC(=O)N(C(C)C)C2=O)C1=O	102%
O=C(/C=C/c1ccc[nH]1)c1ccc(-n2ccc(C(F)(F)F)n2)c(F)c1	103%
Nc1c(C(=O)Nc2cccc3cnccc23)sc2nc3c(cc12)C(=O)CCC3	79.4%
COc1ccc(Cc2cnc(NC(=O)c3ccc4c(c3)OCCO4)s2)cc1	31.4%
Cc1ccc(NC(=O)c2cc(-c3nc4ccccc4s3)c(=O)n(NS(=O)(=O)c3ccc(Cl)cc3)c2N)cc1	111%
COc1cc(-c2n/c(=C\c3c(O)[nH]c4ccc(Cl)cc34)cc3c2=Nc2ccccc2-3)ccc1F	-1.7% (active)

System: MCF7 breast
Experiment: as above
Details: 10 µM unless noted

Structure (SMILES)	growth
Brc1ccc2[nH]cc(-c3cncn3CCc3ccccc3)c2c1	48.9%
CN(CCN(C)c1ccc(C(=N)N)cc1)c1ccc(C(=N)N)cc1	108%
Nc1ccccc1NC(=O)c1ccc(-n2nc(-c3ccccc3)c3ccccc32)cc1	57.1%
CC(C)(C)c1cc(/C=N/NC(=O)c2ccccc2NC(=O)c2cccs2)c(O)c(C(C)(C)C)c1	18.1%
CCCCCCCCO/N=C\c1c2c(O)c3c(O)c(C)c4c(c3c1O)C(=O)C(C)(O/C=C\C(OC)C(C)C(OC(C)=O)C(C)C(O)C(C)C(O)C(C)/C=C\C=C(\C)C(=O)N2)O4 (stereo unspecified)	21.7%
O=C1CC(=O)OC(c2ccc([N+](=O)[O-])cc2)O1	7.35% (active)
CN1CCN(c2ccc(NC3=C(Cl)C(=O)c4ncccc4C3=O)cc2C(F)(F)F)CC1	-49.1% (active)
O=C(c1nc2ccccc2[nH]1)C1C(c2ccc(Br)cc2)C2CC3CCCC[C@H]3N2[C@@]12C(=O)Nc1cc(Cl)ccc12 (stereo partly specified)	16%
N=C(N)c1ccc(OCCCCCCCCCCOc2ccc(C(=N)N)cc2)cc1	-71.7% (active)
CNC(=O)c1cc(Cn2nc(C)c(NC(=O)Nc3ccc(Cl)c(C(F)(F)F)c3)c2C)ccn1	93.8%
O=S(=O)(Nc1ccc(-n2cnc3cc(-c4ccc(O)cc4)ccc32)cc1)c1ccccc1	87.9%
O=C(N/N=C/c1ccc(Oc2ccccc2)cc1)c1cnn2c1NC(c1ccccc1)C2 (stereo unspecified)	17.7%
COc1cc(/C(C)=C(\c2ccc(Cl)cc2)c2ccc(OCCN3CCCC3)cc2)ccc1F	26.5%
N#CC1C(C#N)C(C(=O)c2ccc(Br)cc2)N2c3ccccc3C=CC12 (stereo unspecified)	13%
CC(Sc1nc2sc3c(c2c(=O)n1-c1ccc(Cl)cc1)CCCC3)C(=O)Nc1nc(-c2ccc(Br)cc2)cs1 (stereo unspecified)	91.8%
COc1cc2c(cc1OC)C(=O)/C(=C/c1cc(C)c(O)c(C)c1)S2	20%
O=C1/C=C/[C@@H](O)[C@@H]2C[C@@H](O)C[C@H]2/C=C/CCC[C@H](CCc2cccc3ccccc23)O1	-30.8% (active)
COc1ccc(C/C(=C(\C)c2ccc(OCCN3CCCC3)cc2)c2ccc(OCCN3CCCC3)cc2)cc1	-7% (active)
CC1=CCC(OC(=O)C(C)(O)CCC(O)(C(=O)OC2(C)C=CC(O)(C(C)C)CC2)C(C)C)(C(C)C)CC1 (stereo unspecified)	97.9%

Structure (SMILES)	growth
CC(C)c1ccc(Nc2ccc3c(OCCCN4CCN(C)CC4)cccc3n2)cc1	18.2%
CCCOc1ccc(/C=N/Nc2cc(C)nc3ccc(Cl)cc23)cc1	-20.5% (active)
CC(Oc1ccc(C(=O)O)cc1C(F)(F)F)c1ccc(Oc2ccccc2)cn1 (stereo unspecified)	89.5%
COc1ccc(NC(=O)c2cc(NCc3cc(O)ccc3O)ccc2O)cc1	75.6%
ClC1=C(Br)C(Br)(Br)C(=C(Br)Br)C1(Br)Br	76.8%
COc1cccc(-c2nc3occn3c2-c2ccnc(NCCCNS(=O)(=O)c3ccc(C(F)(F)F)cc3)n2)c1	79.8%
Cn1nc(CC#N)c2c(=N)n(N)cnc21	100%
N#C/C(=C\c1ccc(C(F)(F)F)cc1)c1cc2ccccc2[nH]1	77.4%
CCCCCCCCOc1ccc(/C=N/Nc2cc(C)nc3ccc(Br)cc23)cc1	15.8%
CC(=O)N1N=C(c2ccc(-n3ccc(C(F)(F)F)n3)c(F)c2)CC1c1ccc[nH]1 (stereo unspecified)	92.8%
COc1cc(-c2csc(NC(=O)c3cc(F)cc(C(F)(F)F)c3)n2)cc(OC)c1OC	20.9%
COc1cc(/C=C/C(=O)c2nc3cc(F)ccc3nc2C)cc(OC)c1OC	34.1%
N#Cc1cc(-c2nc3ccccc3s2)c(=O)n(NS(=O)(=O)c2ccccc2)c1N	105%
CC(C)N1C(=O)S/C(=C2/SC(=O)N(C(C)C)C2=O)C1=O	97.9%
O=C(/C=C/c1ccc[nH]1)c1ccc(-n2ccc(C(F)(F)F)n2)c(F)c1	30.9%
Nc1c(C(=O)Nc2cccc3cnccc23)sc2nc3c(cc12)C(=O)CCC3	53.8%
COc1ccc(Cc2cnc(NC(=O)c3ccc4c(c3)OCCO4)s2)cc1	9.58% (active)
Cc1ccc(NC(=O)c2cc(-c3nc4ccccc4s3)c(=O)n(NS(=O)(=O)c3ccc(Cl)cc3)c2N)cc1	93.7%
COc1cc(-c2n/c(=C\c3c(O)[nH]c4ccc(Cl)cc34)cc3c2=Nc2ccccc2-3)ccc1F	-54.2% (active)
